Screens as filed in PubChem.
SMN2 splice enh = enhancers of SMN2 splice variant expression; Potency, µM (top dose mostly 46.1 µM), for inactives: top-dose activity change, positive = activation, actives largely listed as activators; HEK293 SMN2-luciferase splicing reporter, luminescence, 30-36 h; hit rate 2.8% among 210,000; also: % of control where 0% means no effect; nearly all actives have a fitted effect of over 55% in size
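qHTS luciferase splicing reporter: luminescence rises when SMN2 exon 7 is included in transfected HEK293 cells. Compound exposure lasted 30-36 h at 37C, with 4.5 mM final sodium butyrate as control, followed by a ONE-Glo read.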
FLuc counter = firefly luciferase modulation, counter-screen for miR-21 project. purified FLuc, Km substrates, luminescence inhibition. Potency, µM (doses to about 57.5 µM), for the others: top-dose activity change, negative = inhibition, actives largely listed as inhibitors. hit rate 6.9% among 360,000. P08659;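 also: plate controls were vehicle for no effect and reference inhibitor for full effect; nearly all actives have a fitted effect of over 55% in size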
Target sequence (P08659 whole entry, looked up): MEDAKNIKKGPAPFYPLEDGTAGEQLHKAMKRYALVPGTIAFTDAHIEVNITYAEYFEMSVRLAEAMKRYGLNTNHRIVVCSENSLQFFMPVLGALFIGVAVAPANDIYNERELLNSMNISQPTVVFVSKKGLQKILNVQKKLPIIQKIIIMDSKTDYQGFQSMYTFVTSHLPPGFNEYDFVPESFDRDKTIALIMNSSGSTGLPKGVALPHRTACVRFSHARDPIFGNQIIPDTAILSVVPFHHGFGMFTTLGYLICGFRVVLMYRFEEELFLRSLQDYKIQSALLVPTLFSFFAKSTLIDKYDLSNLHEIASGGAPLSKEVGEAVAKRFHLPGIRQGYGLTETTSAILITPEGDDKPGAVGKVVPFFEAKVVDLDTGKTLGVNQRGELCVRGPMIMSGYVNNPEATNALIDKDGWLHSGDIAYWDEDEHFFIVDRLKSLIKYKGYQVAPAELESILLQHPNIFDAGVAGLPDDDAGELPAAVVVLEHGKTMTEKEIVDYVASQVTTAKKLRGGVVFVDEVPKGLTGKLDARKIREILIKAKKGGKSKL
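Biochemical qHTS of compounds, final roughly 60 µM downward over six points, against 10 nM purified firefly luciferase using Km concentrations of substrates (10 uM D-luciferin, 10 uM ATP) in Tris acetate pH 7.5 buffer; luminescence output.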
NPC1 prom act = activates the NPC1 promoter | Huh7 NPC1 promoter luciferase reporter, 24 h | Potency, µM (top dose mostly 9.22 µM), without a hit: at the highest dose activation, usual class: activators | hit rate 2.4% among 320,000 | AID 485313; also: % of control where 0% means no effect; nearly all actives have a fitted effect of over 60% in size
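Luciferase expression driven by the NPC1 promoter was measured in stably transfected Huh7 cells after a 24 h compound incubation, using a luciferase reagent and a luminescence read.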
ELG1 repair inh = blocks ELG1-dependent DNA repair in HEK293T cells. HEK293T ELG1-luciferase reporter, luminescence, 16 h; DNA damage induced by 5-fluorouridine. Potency, µM (highest dose often 46.1 µM), inactives show top-dose activity change, negative = inhibition, actives largely listed as inhibitors. hit rate 2.3% among 330,000. AID 504467; also: % is scaled to controls: 0 for no effect and ±100 for the full control effect; nearly all actives have a fitted effect of over 55% in size
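Cells (2,000 per well) received 5-fluorouridine plus test compound or DMSO and were incubated 16 hr at 37 °C, 5% CO2. Luciferase activity was read by luminescence 30 min after ONE-Glo addition; signal suppression marked inhibition of damage-induced ELG1 function.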
Rab9 prom act = activators of Rab9 promoter; AID 485297; hit rate 2.8% among 320,000; Potency, µM (series often up to 9.22 µM), for inactives: top-dose activation, negative = inhibition, most hits filed as activators; Huh7 Rab9 promoter-luciferase reporter, luminescence, 24 h; also: % of control where 0% means no effect; nearly all actives have a fitted effect of over 60% in size
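Huh7 cells stably carrying a Rab9 promoter-luciferase reporter, 1500 cells per well in OP-MEM I with 10% FBS, treated with compound 24 hours at 37C. Luciferase activity read by luminescence after 10 minutes with Amplite reagent.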
ELG1 genotox = induces genotoxicity in HEK293T cells with luciferase-tagged ELG1; HEK293T ELG1-luciferase reporter, luminescence, 16 h; Potency, µM (top dose mostly 46 µM), inactives show at the top dose activity change, positive = activation, usual class: activators; hit rate 1.3% among 330,000; also: % of control where 0% means no effect; nearly all actives have a fitted effect of over 60% in size
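HEK293T cells expressing luciferase-tagged ELG1 were exposed to compound or DMSO vehicle for 16 hr at 37 °C and 5% CO2. Luciferase activity was then measured with ONE-Glo after 30 min at room temperature.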
Active calls of the source: *; ? = inconclusive; . = not tested or not shown; [ ] = another dose, or the depositor's remark. Shown are actives, neighbours in structure and some others; about 9.2% of the full set was active somewhere. Calls follow the shape of the dose curve; as a rule, active = well fitted curve in the direction sought with a large enough effect; inconclusive = small, poorly fitted or top-dose-only effect, or another doubt; inactive = no such curve, though single readings can be large; an effect the other way counts as inactive or inconclusive. Potency is read from the fitted curve at half-maximal effect.

SMILES	SMN2 splice enh	FLuc counter	NPC1 prom act	ELG1 repair inh	Rab9 prom act	ELG1 genotox
COc1ccc(N=Nc2ccc(O)c3ncccc23)cc1	.	-14%	-5%	2%	-33%	4.6µM*
COc1ccc(-c2cn3ccccc3n2)cc1	.	0.76µM*	0.56µM*	?	0.4µM*	1.3µM*
Cc1ccc(OCc2ccc(C(=O)O)o2)cc1C	.	11µM*	?	?	?	?
COc1cc2c(cc1OC)CN(C(=O)c1cc(C3CC3)nn1-c1ccccc1)CC2	.	6%	3%	?	0%	-1%
Cc1nc2sc(C)c(C)n2c(=O)c1S(=O)(=O)N1CCN(c2ccccc2F)CC1	.	-9%	.	.	.	.
COc1ccccc1NC(CC(=O)c1ccccc1)C(=O)OCC(=O)c1ccc(C)cc1 (stereo not given)	8.9µM*	3.4µM*	10%	?	26%	2.3µM*
Cc1ccc(C(=O)Nc2nc(=O)n(C(=O)c3ccccc3C)s2)cc1	20%	15µM*	15%	9%	?	17%
CN(C)c1ccc(S(=O)(=O)N2CCCCC2)cc1NC(=O)CN1C(=O)NC2(CCCC2)C1=O	.	-8%	0%	0%	-8%	0%
O=C(Nc1nnc(-c2ccc3c(c2)CCCC3)o1)c1ccc(Cl)cc1Cl	-9%	0%	-10%	1%	-2%	-24%
CCc1ccc(NCc2cc3cc4c(cc3n(CC(=O)Nc3ccccc3C)c2=O)OCCO4)cc1	.	-7%	.	.	.	.
CC1CCN(S(=O)(=O)c2ccc(NC(=O)C3CCN(C(=O)c4ccco4)CC3)cc2)CC1	.	-2%	-4%	-14%	-7%	-8%
CN(C)C(=O)COc1ccc(S(=O)(=O)c2ccc(OCC(=O)N(C)C)cc2)cc1	.	-1%	-2%	12%	9%	-2%
O=C(Nc1cccc2cccnc12)c1cccnc1	19%	-4%	0%	20%	-6%	5%
COc1cccc(NC(=O)c2cccs2)c1	13µM*	17µM*	?	?	?	16µM*
COc1ccc(-c2cc(C(F)(F)F)n3nc(C(=O)Nc4cc(C(F)(F)F)ccc4Cl)cc3n2)cc1OC	28%	1%	.	.	.	.
CS(=O)(=O)N1CCN(c2nc3ccc(Cl)cc3s2)CC1	.	?	?	?	?	7%
CC(=O)c1ccc(OCCCCOc2ccc(C(C)=O)cc2)cc1	.	-12%	4%	19%	0%	0%
Cc1cc(C)n2nc(C(=O)NCCc3ccccc3)nc2n1	26%	?	?	?	22%	23µM*
Cc1ccc(OCC(=O)Oc2c(C)cccc2C)cc1C	.	-13%	-11%	-4%	-5%	-2%
Cc1ccc(C(=O)COC(=O)C2CCC2)cc1	.	0.38µM*	0%	0%	-3%	2%
CCOC(=O)c1sc(NC(=O)c2cc(CC)on2)c(C(=O)OCC)c1C	-4%	-2%	.	.	.	.
CNC(=O)CCc1nc(-c2ccc(C(C)(C)C)cc2)no1	-17%	4.8µM*	?	?	13%	15%
COc1ccc(NC(=O)c2ccc3c(c2)c(C)c(C)n3Cc2ccc(F)cc2)c(OC)c1	.	4%	.	.	.	.
Cc1ccc(NC(=O)C2C3/C=C\CCCCC32)cc1 (stereo not given)	?	?	?	?	3.5µM*	15%
COc1ccc(-c2csc(NC(=O)COc3ccc(N(C)S(=O)(=O)c4ccc(C)cc4)cc3)n2)cc1	-16%[1.84 µM]	-11%	6%	7.3µM*	0%	-4%
SMILES	SMN2 splice enh	FLuc counter	NPC1 prom act	ELG1 repair inh	Rab9 prom act	ELG1 genotox
COc1ccc(CNC(=O)CSc2nc3ccc(N)cc3s2)cc1	1%	?	-1%	13%	18%	0%
CCC(Cn1nnc2ccccc2c1=O)NC(=O)Nc1ccc(C)c(C)c1 (stereo not given)	-2%	-7%	.	.	.	.
Cc1ccc(C)c(NC(=O)C2CCN(c3cc(C)nc4c(-c5ccc(Cl)cc5)c(C)nn34)CC2)c1	4%	-1%	.	.	.	.
CC(=O)Cn1ncc(N(C)Cc2ccccc2)c(Cl)c1=O	.	17µM*	?	?	?	?
COc1nc(N/N=C/c2ccc(-c3cccc([N+](=O)[O-])c3)o2)nc(N2CCOCC2)n1	-20%	-5%	0%	2.3µM*	-2%	2%
CC(=O)c1ccc(NC(=O)C2CCCN(S(=O)(=O)c3cn(C)cn3)C2)cc1 (stereo not given)	.	-2%	.	.	.	.
c1ccc(Cc2ccc(OCCn3cncn3)cc2)cc1	-28%	1%	-3%	0%	0%	?
CCOc1ccc(CN(C(=O)c2cc(=O)c3cc(Cl)ccc3o2)C2CCS(=O)(=O)C2)cc1 (stereo not given)	?	1%	.	.	.	.
O=C(CSc1ccc(-c2ccco2)nn1)NCc1ccc(F)cc1	5%	-14%	-1%	0%	9%	1%
CC(=O)c1cccc(NC(=O)CSC(=O)c2ccccc2)c1	17%	17µM*	3%	11%	11%	1%
O=C(CC(Nc1ccc(Cl)cc1Cl)C(=O)O)c1ccccc1 (stereo not given)	.	2.7µM*	6%	?	10%	6.5µM*
COc1cc(OC)cc(C(=O)/C=C2\Sc3ccccc3N2C)c1	.	7.6µM*	?	?	?	?
Cc1ccc(NC(=O)N2CCN3CCCCC3C2)cc1F (stereo not given)	.	5%	.	.	.	.
COc1ccc(Cn2c(C3CCCCC3)nc3c(c(=O)c4ccccc4n3C)c2=O)cc1	.	-3%	-2%	?	-2%	-9%
CC(=O)Nc1nc(=O)c2ccccc2s1	18%	-1%	1%	?	3%	0%
CCOC(=O)Cn1nc(C)c(-c2ccccc2)c1N	-5%	-5%	-1%	14%	5%	-1%
